Measurements reported in ChEMBL document CHEMBL5606458, “ASAP - ZIKV NS2B-NS3 protease fluorescence single point” (2024).
About 160 (5.9%) of roughly 2,700 compounds showed an effect of 50% or more. This is one part of a sample in which strong results are shown more often than they occur.

Target: Nonstructural protein 3 (Zika virus) (UniProt A0A024AXB9)
[1] = PRVABC59, Concentration 50.0 uM, Number of replicates 1.0
[2] = PRVABC59, Concentration 10.0 uM, Number of replicates 1.0

Nonstructural protein 3 (Zika virus), sequence (A0A024AXB9 as listed by the source): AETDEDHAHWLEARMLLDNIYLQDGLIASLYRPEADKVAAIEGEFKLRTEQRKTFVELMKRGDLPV

Cc1cc(NS(=O)(=O)c2ccc(Oc3ccccc3Cl)cc2)c(C(=O)NCC(F)(F)F)cc1F
inhibition (PRVABC59, Concentration 49.5 uM, Number of replicates 2.0, Standard deviation 1.109661109382951 %): 38%
inhibition (PRVABC59, Concentration 99.01 uM, Number of replicates 2.0, Standard deviation 0.5262974754243883 %): 43.1%
inhibition (PRVABC59, Concentration 198.0 uM, Number of replicates 2.0, Standard deviation 0.754567504357695 %): 32.6%

CNC(=O)c1cc(Cl)ccc1NS(=O)(=O)c1ccc(Oc2ccccc2Cl)cc1
inhibition (PRVABC59, Concentration 49.5 uM, Number of replicates 2.0, Standard deviation 4.182044982903414 %): 16.8%
inhibition (PRVABC59, Concentration 99.01 uM, Number of replicates 2.0, Standard deviation 0.7456984587318506 %): 44.5%
inhibition (PRVABC59, Concentration 198.0 uM, Number of replicates 2.0, Standard deviation 0.5270959053225787 %): 31.5%

O=Cc1ccc(N2CCC(C(=O)N3CCC(N4CCc5ccccc5C4)CC3)CC2)cc1
inhibition [1]: 31.7%

NS(=O)(=O)c1nc(C(=O)N2CCc3c(CO)cccc32)n2ccccc12
inhibition (PRVABC59, Concentration 49.5 uM, Number of replicates 2.0, Standard deviation 0.7415262579040602 %): 14.9%
inhibition (PRVABC59, Concentration 99.01 uM, Number of replicates 2.0, Standard deviation 0.42632784815485236 %): 16%
inhibition (PRVABC59, Concentration 198.0 uM, Number of replicates 2.0, Standard deviation 0.11314911538628655 %): 22.8%

O=Cc1ccc(N2CCC(C(=O)Nc3cccc(Br)n3)CC2)cc1
inhibition [1]: 69.5%

O=Cc1ccc(N2CCC(C(=O)Nc3ccc(Br)cc3O)CC2)cc1
inhibition [1]: 36.5%

O=Cc1ccc(N2CCC(C(=O)NCCc3ccccc3[N+](=O)[O-])CC2)cc1
inhibition [1]: 31.8%

O=Cc1ccc(N2CCC(C(=O)NCCc3ccc(O)c(O)c3)CC2)cc1
inhibition [1]: 48.5%

CC(=O)Nc1cccc(CNC(=O)C2CCN(c3ccc(C=O)cc3)CC2)c1
inhibition [2]: 37.6%

O=Cc1ccc(N2CCC(C(=O)NC[C@H](O)c3ccc(O)c(O)c3)CC2)cc1
inhibition [1]: 37%

CC1CCN(CCCCNC(=O)C2CCN(c3ccc(C=O)cc3)CC2)CC1
inhibition [1]: 38.3%

O=Cc1ccc(N2CCC(C(=O)NCCC3CCN(Cc4ccccc4)CC3)CC2)cc1
inhibition [1]: 36.7%

O=Cc1ccc(N2CCC(C(=O)NCCN3CCc4ccccc43)CC2)cc1
inhibition [1]: 67.9%

O=Cc1ccc(N2CCC(C(=O)NCc3cccc(-c4ccccc4)c3)CC2)cc1
inhibition [2]: 66.7%

O=Cc1ccc(N2CCC(C(=O)Nc3ncc(Br)cc3O)CC2)cc1
inhibition [1]: 63.3%

Cc1ccc(N)cc1NC(=O)c1ccc2c(c1)CCNCC2
inhibition (PRVABC59, Concentration 49.95 uM, Number of replicates 2.0, Standard deviation 12.72305005425739 %): -5.44%
inhibition (PRVABC59, Concentration 99.9 uM, Number of replicates 2.0, Standard deviation 9.350903464198954 %): 18.5%

Cc1ccc2cccc(NC(=O)C3CCN(c4ccc(C=O)cc4)CC3)c2n1
inhibition [1]: 60.8%

N#Cc1ccc(NC(=O)C2CCN(c3ccc(C=O)cc3)CC2)cc1Br
inhibition [1]: 22.8%

CCN1CCN(c2ccc(NC(=O)C3CCN(c4ccc(C=O)cc4)CC3)cc2)CC1
inhibition [1]: 54.8%

O=Cc1ccc(N2CCC(C(=O)NC[C@@H]3CCCN4CCCC[C@H]34)CC2)cc1
inhibition [1]: 36.4%

CN1[C@@H]2CCC[C@H]1C[C@@H](NC(=O)C1CCN(c3ccc(C=O)cc3)CC1)C2
inhibition [1]: 43.1%

CCn1ccnc(N2CC[C@H](c3cccc(C#N)c3)C2)c1=O
inhibition (PRVABC59, Concentration 50.0 uM, Number of replicates 2.0, Standard deviation 16.00595625597801 %): 20.3%
inhibition (PRVABC59, Concentration 100.0 uM, Number of replicates 2.0, Standard deviation 3.036416764525631 %): 15.1%
inhibition (PRVABC59, Concentration 200.0 uM, Number of replicates 2.0, Standard deviation 6.611719762363672 %): 25.1%

CNc1cc(COc2cccnc2F)nc(N2CCNCC2)n1
inhibition (PRVABC59, Concentration 49.5 uM, Number of replicates 2.0, Standard deviation 2.059359081452019 %): 4.89%
inhibition (PRVABC59, Concentration 99.01 uM, Number of replicates 2.0, Standard deviation 2.151250675148563 %): 12.3%
inhibition (PRVABC59, Concentration 198.0 uM, Number of replicates 2.0, Standard deviation 2.3891841335084476 %): 24%

CCn1ccnc(N2CC[C@H](c3ccc(F)cc3)C2)c1=O
inhibition (PRVABC59, Concentration 49.5 uM, Number of replicates 2.0, Standard deviation 0.27991239382631117 %): 8.78%
inhibition (PRVABC59, Concentration 99.01 uM, Number of replicates 2.0, Standard deviation 0.05869134101275442 %): 18.2%
inhibition (PRVABC59, Concentration 198.0 uM, Number of replicates 2.0, Standard deviation 0.2009049231321535 %): 32.5%

O=C(O)c1ccn(C2CCN(Cc3c[nH]c4ccccc34)CC2)n1
inhibition (PRVABC59, Concentration 49.5 uM, Number of replicates 2.0, Standard deviation 1.5195725914554161 %): 20.5%
inhibition (PRVABC59, Concentration 99.01 uM, Number of replicates 2.0, Standard deviation 1.1461623032421138 %): 35.4%
inhibition (PRVABC59, Concentration 198.0 uM, Number of replicates 2.0, Standard deviation 1.0942994260377004 %): 52.6%

NC(=O)C1CCN(Cc2c[nH]c3ccccc23)CC1
inhibition (PRVABC59, Concentration 49.5 uM, Number of replicates 2.0, Standard deviation 3.887096953751933 %): 5.72%
inhibition (PRVABC59, Concentration 99.01 uM, Number of replicates 2.0, Standard deviation 2.3727111220616615 %): 14.1%
inhibition (PRVABC59, Concentration 198.0 uM, Number of replicates 2.0, Standard deviation 2.367525373820881 %): 27.9%

c1ccc2c(CN3CCC(n4cccn4)CC3)c[nH]c2c1
inhibition (PRVABC59, Concentration 49.5 uM, Number of replicates 2.0, Standard deviation 0.7832462431332359 %): 26.9%
inhibition (PRVABC59, Concentration 99.01 uM, Number of replicates 2.0, Standard deviation 1.440111283496493 %): 42.5%
inhibition (PRVABC59, Concentration 198.0 uM, Number of replicates 2.0, Standard deviation 0.6771494756145803 %): 60.2%

NC(=O)[C@H]1CCCN(Cc2c[nH]c3ccccc23)C1
inhibition (PRVABC59, Concentration 49.5 uM, Number of replicates 2.0, Standard deviation 3.1390869089666538 %): 3.79%
inhibition (PRVABC59, Concentration 99.01 uM, Number of replicates 2.0, Standard deviation 3.56900861889403 %): 10.6%
inhibition (PRVABC59, Concentration 198.0 uM, Number of replicates 2.0, Standard deviation 2.510612912991002 %): 20.5%

NC[C@H]1C[C@@H](NC(=O)[C@@H](NC(=O)OCc2ccccc2)c2ccc(OCc3ccccc3)cc2)C1
inhibition (PRVABC59, Concentration 49.5 uM, Number of replicates 2.0, Standard deviation 0.8838686407925086 %): 24%
inhibition (PRVABC59, Concentration 99.01 uM, Number of replicates 2.0, Standard deviation 0.4383595932929543 %): 66.8%
inhibition (PRVABC59, Concentration 198.0 uM, Number of replicates 2.0, Standard deviation 0.05241044906026695 %): 91.6%

NC[C@H]1C[C@H](NC(=O)[C@@H](NC(=O)OCc2ccccc2)c2ccc(OCc3ccccc3)cc2)C1
inhibition (PRVABC59, Concentration 49.5 uM, Number of replicates 2.0, Standard deviation 1.2395145381206512 %): 10.3%
inhibition (PRVABC59, Concentration 99.01 uM, Number of replicates 2.0, Standard deviation 2.826506577153246 %): 46.7%
inhibition (PRVABC59, Concentration 198.0 uM, Number of replicates 2.0, Standard deviation 0.7649713696189122 %): 82.7%
